These results are taken from PubChem BioAssay (NCATS).

Where “and” joins values, the source holds several entries; their conditions need not be identical. Identical values can stand only once. Inconclusive results are not listed. Calls of active or inactive are those of the source. Unless noted, the call rests on the fitted dose curve; in most records, active means well fitted curve in the direction sought with a large enough effect; inconclusive means small, poorly fitted or top-dose-only effect, or another doubt; inactive means no such curve, though single readings can be large or run the other way.

The nature of assay [1]: qHTS Assay for Identifying Gametocytocidal Compounds (AID 743244). Further: potency means the concentration at half of the fitted maximal effect.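 On max response: on the % scale 0 is the no-effect control and ±100 the full control effect; actives lower the fluorescent signal which means gametocytes are killed.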 Particulars: P. falciparum 3D7 stage III-V gametocytes, alamarBlue, 72 h; max response: stronger effect = lower value. A digest of the protocol: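 Compounds are pinned into medium, gametocytes (stage III–V, 3D7, 20,000 cells/well) added, and plates held 72 h at 37 °C in 5% CO2. AlamarBlue follows for 24 h before fluorescence reading.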
On the technique in general: qHTS replaces the single test concentration by a dilution series.

Assay [2] concerns the target T1, Hexokinase-4 (Homo sapiens) + Glucokinase regulatory protein (Homo sapiens) (UniProt P35557+Q14397). The experiment in a line: qHTS assay for inhibitors of recombinant human GCK-GKRP interaction: Diaphorase-coupled assay (AID 743205). The gist of the method:
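GST-GCK (10 nM) with FLAG-GKRP (10 nM), 5 mM glucose and 0.4 mM ATP in pH 7.6 Hepes; compounds preincubated 20 min with substrate. G6PDH/diaphorase coupling converts resazurin to resorufin, read kinetically (ex 525/em 590 nm) for 30 min.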

The target of assay [3] is T1, Hexokinase-4 (Homo sapiens) + Glucokinase regulatory protein (Homo sapiens). In words: qHTS assay for inhibitors of recombinant human GCK-GKRP interaction: ADP-Glo assay (AID 743206).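 Further: plate controls were DMSO plus enzyme for no effect and no enzyme for full effect.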 The gist of the method: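 Pin-transferred compounds meet a 15 nM GST-GCK/15 nM FLAG-GKRP/2 uM S6P mix (dispense concentrations). ATP is then added to 0.4 mM final with 5 mM glucose, and the reaction runs 60 min at room temperature. ADP is quantified luminescently.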

For assay [4] the target is unchanged. The experiment in a line: qHTS assay for inhibitors of recombinant human GCK-GKRP interaction: HTRF assay (AID 743207).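 Further: 0% = DMSO with GCK present and -100% = DMSO wells lacking GCK.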 The gist of the method:
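GST-GCK and FLAG-GKRP (5 nM each) were combined with 2 uM S6P in pH 7.1 Hepes/MgCl2/KCl/DTT buffer, then compound and anti-FLAG XL665/anti-GST K antibodies were added. After 60 min at room temperature, HTRF 665/615 nm emission was read.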

Assay [5] can be described thus: qHTS profiling of the MIPE4 collection as inhibitors of Plasmodium falciparum (3D7) proliferation (AID 743344; call rule not given here;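 further: scaled between DMSO vehicle wells and 0.29 µM artemisinin as full inhibition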). Particulars: P. falciparum 3D7 in erythrocytes, SYBR Green DNA fluorescence, 72 h; at 28.5 µM (top of the series). A digest of the protocol:
(§1)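 Parasite DNA was quantified by SYBR Green I fluorescence (ex 485, em 535 nm) after overnight lysis in saponin/Triton buffer at room temperature. Cultures at 0.3% parasitemia and 2.5% hematocrit were first exposed to compound for 72 h at 37 C; signals were normalised to artemisinin (0.29 uM) and vehicle wells.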

Assay [6] is described as follows: qHTS profiling of the MIPE4 collection as inhibitors of Plasmodium falciparum (DD2) proliferation (AID 743345; call rule not given here). Particulars: P. falciparum Dd2 in erythrocytes, SYBR Green DNA, 72 h; at 28.5 µM (top of the series). A digest of the protocol:
as §1

Assay [7] can be described thus: qHTS profiling of the MIPE4 collection as inhibitors of Plasmodium falciparum (DD2) proliferation (Rep 2) (AID 743346; call rule not given here). Particulars: P. falciparum Dd2 in erythrocytes, SYBR Green DNA, 72 h; at 28.5 µM (top of the series). A digest of the protocol:
as §1

Assay [8] in a line: qHTS profiling of the MIPE4 collection as inhibitors of Plasmodium falciparum (HB3) proliferation (AID 743347; call rule not given here;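 further: plate controls were DMSO vehicle wells for no effect and artemisinin wells for full effect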). Particulars: P. falciparum HB3 in erythrocytes, SYBR Green DNA, 72 h; at 28.5 µM (top of the series). A digest of the protocol:
as §1

T1 sequence (P35557 whole entry, looked up): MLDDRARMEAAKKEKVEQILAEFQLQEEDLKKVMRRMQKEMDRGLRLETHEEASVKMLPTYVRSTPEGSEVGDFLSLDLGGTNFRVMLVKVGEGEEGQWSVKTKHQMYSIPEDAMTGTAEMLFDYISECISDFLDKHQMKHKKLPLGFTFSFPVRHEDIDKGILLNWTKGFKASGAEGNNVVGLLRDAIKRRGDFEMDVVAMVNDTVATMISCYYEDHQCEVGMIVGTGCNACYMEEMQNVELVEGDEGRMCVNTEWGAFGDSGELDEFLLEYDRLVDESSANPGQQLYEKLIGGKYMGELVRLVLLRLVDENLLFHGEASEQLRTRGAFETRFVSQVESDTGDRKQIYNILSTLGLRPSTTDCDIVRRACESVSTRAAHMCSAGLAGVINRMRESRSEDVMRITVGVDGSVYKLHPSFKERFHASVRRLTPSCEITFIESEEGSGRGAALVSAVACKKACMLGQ
T1 sequence (Q14397 whole entry, looked up): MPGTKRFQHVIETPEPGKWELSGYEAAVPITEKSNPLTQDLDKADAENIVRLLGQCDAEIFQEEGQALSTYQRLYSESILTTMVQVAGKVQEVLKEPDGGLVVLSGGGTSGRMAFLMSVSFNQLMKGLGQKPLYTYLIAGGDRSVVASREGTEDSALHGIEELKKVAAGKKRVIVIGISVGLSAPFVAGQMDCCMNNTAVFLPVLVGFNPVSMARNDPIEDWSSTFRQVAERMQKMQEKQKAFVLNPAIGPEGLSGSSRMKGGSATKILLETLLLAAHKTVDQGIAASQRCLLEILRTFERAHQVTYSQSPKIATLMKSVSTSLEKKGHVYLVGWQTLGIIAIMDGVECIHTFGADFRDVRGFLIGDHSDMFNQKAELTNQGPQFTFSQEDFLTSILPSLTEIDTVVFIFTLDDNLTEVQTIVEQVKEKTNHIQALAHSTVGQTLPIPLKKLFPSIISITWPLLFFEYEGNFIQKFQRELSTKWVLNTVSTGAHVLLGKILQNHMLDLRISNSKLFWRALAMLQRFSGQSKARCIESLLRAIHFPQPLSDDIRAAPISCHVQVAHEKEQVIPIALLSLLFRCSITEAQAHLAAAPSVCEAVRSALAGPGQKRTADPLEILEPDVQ

Take `CCN1CCCC1CNC(=O)c1cc(S(=O)(=O)CC)ccc1OC` (configuration not stated): the max response in assay [1] was -5.69% (inactive) and 12.8% (inactive).
Consider `C[C@]12CC[C@@H]3c4ccc(OS(=O)(=O)O)cc4CC[C@H]3[C@@H]1CCC2=O`, for which, in assay [1], the max response is -15.6% (inactive).
Turning to `O=C1C(c2[nH]c3ccc(S(=O)(=O)O)cc3c2O)=Nc2ccc(S(=O)(=O)O)cc21`, the max response in assay [1] is -2.9% (inactive) and 36.3% (inactive) and 37.5% (inactive).
In the case of `C/C(=C(\CCOC(=O)c1ccccc1)SS/C(CCOC(=O)c1ccccc1)=C(/C)N(C=O)Cc1cnc(C)nc1N)N(C=O)Cc1cnc(C)nc1N`, in assay [1], the max response is 9.71% (inactive).
In the case of `O=C(O)c1ccccc1[O-].O=C(O)c1ccccc1[O-].[Zn+2]`, in assay [1], the max response was 3.06% (inactive).
Take `CCOC(=O)[C@H](CCc1ccccc1)N[C@@H](C)C(=O)N1CC2(C[C@H]1C(=O)O)SCCS2`: in assay [1], the max response is 8.21% (inactive).
On to `CC1(C)C2CC[C@]3(C)[C@H](C(=O)C=C4[C@@H]5C[C@@](C)(C(=O)O)CC[C@]5(C)CC[C@]43C)[C@@]2(C)CC[C@@H]1O[C@H]1O[C@H](C(=O)O)[C@@H](O)[C@H](O)[C@H]1O[C@@H]1O[C@H](C(=O)O)[C@@H](O)[C@H](O)[C@H]1O` (some centres not stated), for which the max response in assay [1] was -0.804% (inactive).
With `O=P(O)(O)OC(Cn1cncn1)(Cn1cncn1)c1ccc(F)cc1F`, the max response in assay [1] was 1.82% (inactive).
`COc1ccnc(CS(=O)c2nc3cc(OC(F)F)ccc3[nH]2)c1OC` (configuration not stated): the max response in assay [1] was -13.5% (inactive).
Turning to `COc1ccc(C2NC(=S)N3C(c4ccc(OC)c(OC)c4)NC(=S)N23)cc1OC` (configuration not stated), the Potency in assay [1] is 0.0023 µM (active).
On to `NCCC(=O)[N-][C@@H](Cc1cnc[nH]1)C(=O)O.[Zn]`, for which, in assay [1], the max response is 14.2% (inactive).
With `CCN(CC)c1ccc(C(=C2C=CC(=[N+](CC)CC)C=C2)c2ccccc2)cc1`, the Potency in assay [1] was 11.2 µM (active).
Consider `CS(=O)(=O)Nc1cc2occ(NC=O)c(=O)c2cc1Oc1ccccc1`, for which, in assay [1], the max response was -2.7% (inactive).
`CCCOc1ccc2nc(NC(=O)OC)sc2c1`: the max response in assay [1] was -5% (inactive).
Regarding `CS(=O)(=O)OCCCNCCCOS(C)(=O)=O`, the max response in assay [1] is -15.1% (inactive).
Take `COc1ccc(CCNCC(O)COc2cccc(C)c2)cc1OC` (configuration not stated): in assay [1], the max response was 11.3% (inactive).
Take `O=C(CO)[C@@H](O)[C@H](O)[C@H](O)CO`: the max response in assay [1] is 0.975% (inactive).
In the case of `COC[C@H](c1ccc(C(F)(F)F)cc1)N1CCN(C2(C)CCN(C(=O)c3c(C)ncnc3C)CC2)C[C@H]1C`, the max response in assay [1] was -5.74% (inactive).
As to `c1cnc2cc3c(cc2n1)[C@@H]1CNC[C@H]3C1`, the max response in assay [1] was 0.0621% (inactive).
Consider `NCCCC(=O)O`, for which the outcome in assay [2], in assay [3] and in assay [4] was inactive. For the same molecule, the max response in assay [1] is 8.69% (inactive) and -6.82% (inactive).
Regarding `CCCC1([C@H](O)C/C=C/[C@H]2[C@H](O)CC(=O)[C@@H]2CCCCCCC(=O)OC)CCC1`, the max response in assay [1] is 2.12% (inactive).
With `CN[C@H]1CC[C@@H](c2ccc(Cl)c(Cl)c2)c2ccccc21`, the result in assay [2], in assay [3] and in assay [4] was inactive.
`CO[C@H]1[C@@H](O)[C@H](N)[C@@H](O[C@H]2O[C@H]([C@H](C)N)CC[C@H]2N)[C@H](O)[C@@H]1N(C)C(=O)CN`: the max response in assay [1] was 15.1% (inactive).
The same measure, in the same setting: under `CCCCCCCCCCCCCCCCCC(=O)OCCO` stands -0.219% (inactive).
With `CCCC(=O)O[C@]1(C(=O)COC(=O)CC)[C@@H](C)C[C@H]2[C@@H]3CCC4=CC(=O)C=C[C@]4(C)[C@@]3(F)[C@@H](O)C[C@@]21C`, the max response in assay [1] is -15.1% (inactive).
Still for that read-out and setting: in the case of `COc1cc2c(c(OC)c1OC)-c1c(cc3c(c1OC)OCO3)C[C@@H](C)[C@](C)(O)C2` it was 3.46% (inactive) and 15.8% (inactive); in that of `CCOC(=O)Nc1ccc2c(c1)N(C(=O)CN(C)C)c1ccccc1CC2`, 6.79% (inactive).
For the molecule `CC#CCC(C)[C@H](O)/C=C/[C@@H]1[C@H]2C/C(=C/CCCC(=O)O)C[C@H]2C[C@H]1O` (some centres not stated), the max response in assay [1] was 11.1% (inactive).
The same measure, in the same setting: in the case of `CN(C)CCOc1ccccc1Cc1ccccc1` (tested in a mixture with another compound) it was 6.62% (inactive).
In turn, `N[C@@H](C(=O)N[C@H]1C(=O)N2C(C(=O)O)=C(Cl)CC[C@H]12)c1ccccc1` returned a parasite growth, % of DMSO control in assay [5] of 101%. The parasite growth remaining, % of DMSO control (lower = more inhibition) in assay [6] came to 100%. The parasite growth, % of control (lower = inhibition) in assay [7] was found to be 78.4%. The growth, % of control in assay [8] was 104%.
Taken in the same sequence, the figures for `CC(=O)NC[C@H]1CN(c2ccc(N3CCSCC3)c(F)c2)C(=O)O1` were 91.5%, 103%, 186% and 110%.
